Screening results from PubChem.
Only some compounds are listed: those with a hit (about 3.2% of all), similar ones and a draw of the others.
Tau ThT inhib: qHTS for Inhibitors of Tau Fibril Formation, Thioflavin T Binding; recombinant tau K18 P301L, heparin-induced fibrillization, ThT fluorescence; Potency, µM (top dose mostly 57.4 µM), without a hit: top-dose activity, negative = inhibition, hits mostly inhibitors; Microtubule-associated protein tau (Homo sapiens), P10636; 270,000 tested, 2.1% active; note: nearly all actives have a fitted effect of over 55% in size
Target sequence (P10636 561-689 P618L limits assumed): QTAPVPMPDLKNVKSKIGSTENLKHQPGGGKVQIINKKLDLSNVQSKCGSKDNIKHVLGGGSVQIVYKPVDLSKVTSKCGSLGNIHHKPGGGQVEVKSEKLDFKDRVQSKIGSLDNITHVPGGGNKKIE
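K18 P301L tau (15 uM + 0.24 uM Alexa 594-tagged), heparin 20 uM, NaOAc pH 7, 6 h 37 C; ThT 30 uM, 1 h RT, ex 450/em 510 nm.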
RGS12 GoLoco inh: qHTS Assay for Inhibitors of RGS12 GoLoco Motif Activity (Red Fluorophore) | Guanine nucleotide-binding protein G(i) subunit alpha-1 (Homo sapiens), P63096 | Gai1:RGS12 GoLoco peptide FP, rhodamine, 10 min | Potency, µM (top dose mostly 61.6 µM), inactives show at the highest dose activity, negative = inhibition, usual class: inhibitors | 230,000 tested, 0.44% active; active = well fitted inhibition curve with a large enough effect, not every such curve was filed as active; inactive = no such curve, though single readings can be large or run the other way; note: nearly all actives have a fitted effect of over 30% in size
Tau fluor counter: Counterscreen qHTS for Inhibitors of Tau Fibril Formation, Fluorescence Polarization | tau K18 P301L Alexa594 fluorescence, heparin fibrillization | AID 1463, 2008 | Potency, µM (series often up to 57.7 µM), for the others: at the top dose activity change, negative = decrease | 280,000 tested, 0.93% active; note: nearly all actives have a fitted effect of over 55% in size
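Human tau K18 P301L (15 uM unlabeled, 0.24 uM Alexa 594-labeled) in 100 mM sodium acetate pH 7 with 20 uM heparin, 6 hr at 37 C. ThT 30 uM added, 1 hr ambient; Alexa 594 FP and total fluorescence read at 555/632 nm.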
TexasRed fluor: Total Fluorescence Counterscreen for Inhibitors of the Interaction of Thyroid Hormone Receptor and Steroid Receptor Coregulator 2; TRb/SRC2 Texas Red total fluorescence interference; AID 1479, 2009; 280,000 tested, 0.29% active; Potency, µM (highest dose often 106 µM), without a hit: at the highest dose fluorescence change, negative = quenching; active = well fitted curve in either direction with a large enough effect; inconclusive = small, poorly fitted or top-dose-only effect
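Flags fluorescent or light-absorbing compounds by total fluorescence, S + 2P, at 555 nm excitation and 632 nm emission. Mixture: 20 nM Texas Red SRC2 peptide, 0.6 uM human TRb LBD, 1 uM T3, 5% DMSO; compound exposure 5 h at ambient temperature.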
Tau fibril FP: qHTS for Inhibitors of Tau Fibril Formation, Fluorescence Polarization. K18 P301L tau heparin fibrillization, Alexa594 FP, 6 h. Potency, µM (series often up to 57.7 µM), without a hit: top-dose activity, negative = inhibition, usual class: inhibitors. 280,000 tested, 0.39% active. AID 1468, 2008; note: nearly all actives have a fitted effect of over 55% in size
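Quantitative HTS format: compounds meet 15 uM recombinant K18 P301L tau and Alexa 594-tau tracer in 100 mM sodium acetate pH 7; 20 uM heparin triggers fibrillization at 37 C over 6 hr; FP gives the signal.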
TRb SRC2 PPI: qHTS for Inhibitors of the Interaction of Thyroid Hormone Receptor and Steroid Receptor Coregulator 2. Thyroid hormone receptor beta (Homo sapiens), P10828. TRbeta-SRC2 peptide binding, fluorescence polarization; receptor liganded with 1 µM T3. Potency, µM (highest dose often 106 µM), for inactives: at the highest dose activity change, negative = inhibition, most hits filed as inhibitors. 280,000 tested, 0.065% active. AID 1469, 2008;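 note: plate controls were bound peptide for no effect and peptide without receptor for full effect; nearly all actives have a fitted effect of over 50% in size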
Target sequence (P10828 whole entry, looked up): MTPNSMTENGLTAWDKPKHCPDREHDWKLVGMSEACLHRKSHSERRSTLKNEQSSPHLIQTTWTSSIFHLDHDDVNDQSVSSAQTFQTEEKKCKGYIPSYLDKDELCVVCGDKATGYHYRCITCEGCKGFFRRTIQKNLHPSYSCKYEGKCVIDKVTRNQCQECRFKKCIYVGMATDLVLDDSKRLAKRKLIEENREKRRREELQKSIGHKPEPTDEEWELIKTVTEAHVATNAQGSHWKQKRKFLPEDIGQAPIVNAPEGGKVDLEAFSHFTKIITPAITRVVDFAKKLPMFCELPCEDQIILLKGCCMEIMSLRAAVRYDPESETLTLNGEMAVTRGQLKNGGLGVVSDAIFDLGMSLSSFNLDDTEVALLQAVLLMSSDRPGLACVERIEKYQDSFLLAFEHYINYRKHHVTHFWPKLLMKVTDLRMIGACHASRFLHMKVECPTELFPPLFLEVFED
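Human TRb ligand-binding domain (0.6 uM) is mixed with 20 nM Texas Red SRC2 peptide and 1 uM T3; after compound addition and 5 hr at ambient temperature, polarization is measured and normalized to unbound and bound controls.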
Active calls of the source: *; u = inconclusive; x = no result shown; ! = not confirmed by another sample; [ ] = remark or other dose. Unless noted, calls come from the whole dose curve; as a rule, active = well fitted curve in the direction sought with a large enough effect; inconclusive = small, poorly fitted or top-dose-only effect, or another doubt; inactive = no such curve, though single readings can be large; an effect the other way counts as inactive or inconclusive. Unless noted, % is set by controls: 0 for no effect and ±100 for the full control effect; potency is the fitted concentration of half-maximal effect.

SMILES	Tau ThT inhib	RGS12 GoLoco inh	Tau fluor counter	TexasRed fluor	Tau fibril FP	TRb SRC2 PPI
CCN1/C(=C2\C(=O)N(C)C(=S)N2C)C=Cc2cc(OC)ccc21	-18%	-6%	-9%	9%	-9%	1%
O=C(Nc1ccc(N2CCCCC2)c(Cl)c1)c1ccc2c(c1)OCCO2	u	2%	14µM*[quencher]	0%	12%	-2%
Fc1ccc(C[n+]2csc3ccccc32)cc1	u	-7%	-21%	-2%	u	3%
Cc1cc(N/N=C/c2ccc(O)c(C)c2O)nc(-c2ccccc2O)n1	u	9%	7.9µM*[quencher]	u	u	12%
COC/C=C/C1=CC2=CC(=O)C(C)(OC(=O)c3ccco3)C(=O)C2=CO1 (stereo unspecified)	25µM*	27%	u	3%	u	-8%
CCCCCCCCCCCCC/C=C/[C@@H](O)[C@H](CO)NCCCCCCCC	-7%	-8%	0%	1%	-1%	-7%
C[C@H]1Cc2c(COc3ccccc3)nc3c(c2CO1)CN(C(=O)c1cc(I)ccc1F)CC3	2%[11.5 µM]	-1%[14.2 µM]	0%[11.6 µM]	-2%[11.2 µM]	-4%[11.6 µM]	0%[11.2 µM]
CCCCC[C@H](O)/C=C/[C@H]1OC(O)C[C@H](O)[C@@H]1C/C=C\CC(=O)O (stereo partly specified)	-9%	3%	-7%	0%	-2%	-12%
CCN1C(=O)/C(=C2/C=CC=CN2C)SC1=S	u	-4%	-10%	-4%	-3%	7%
CCCCC(=O)N/N=C/c1ccc(-c2ccc([N+](=O)[O-])cc2)o1	4.5µM*	25%	u	-3%	9%	-5%
COc1ccccc1NS(=O)(=O)c1cc([N+](=O)[O-])ccc1N/N=C/c1c[nH]c2ccccc12	2.8µM*	154%	-78%	-2%	4%	-16%
O=C1NC(=O)C(c2ccccc2[N+](=O)[O-])=C1Nc1ccc(O)c(Cl)c1	7.9µM*	-35%	u	-21%	u	2%
CC1=NN(CCC#N)C(=O)/C1=C/c1ccc(N(C)C)cc1	25µM*	59%	-10%	-3%	-7%	-4%
CCOC(=O)C1(C)/C(=N/Nc2ccccc2)C(=O)C(=O)N1c1ccccc1 (stereo unspecified)	18µM*	-1%	-28%	-7%	-7%	-7%
Cc1cc2c(cc1C)CSC(c1c(O)ccc3ccccc13)SC2	u	-3%	7.9µM*[quencher]	0%	22µM*	-1%
C=CCN(C)CCCCCCOc1ccc(C(=O)c2ccc(Br)cc2)c(F)c1	x	x	x	1%	x	0%
CCSc1nc2ccccc2n1C(=O)/C=C/c1ccc(OC)c(OC)c1	7.9µM*	-16%	-23%	0%	7.9µM*	-4%
CC(C)C1=CC2=CC[C@@H]3[C@](C)(CCC[C@@]3(C)C(=O)O)[C@H]2CC1	x	1%	x	-1%	x	-8%
COC(=O)c1cc(NC(=O)c2cc(-c3ccccc3Cl)oc2C(F)(F)F)ccc1N1CCOCC1	x	3%	13µM*[quencher]	0%	u	10%
FC(F)(F)c1cccc(NC(=S)NNC(=S)Nc2cccc(C(F)(F)F)c2)c1	28µM*	10%	10µM*[quencher]	2%	u	-1%
O=C(N/N=C\c1cccc([N+](=O)[O-])c1O)C1COc2ccccc2O1 (stereo unspecified)	7.9µM*	3%	-13%	-2%	10%	-3%
CC(C)(C)c1cc(NCc2ccccn2)n2ncc(-c3ccccc3)c2n1	u	-7%	10µM*[quencher]	1%	11%	3%
CC1=CN2C(=N)/C(=C/c3ccc([N+](=O)[O-])o3)C(=O)N=C2S1	13µM*	94%	u	45µM*[fluorescent]	u	-7%
Nc1nc(Nc2ccccc2)nc(NCc2ccco2)c1[N+](=O)[O-]	u	-11%	13µM*[quencher]	-3%	u	-1%
COc1cc(C(=O)O/N=C2/C=C(C)C(=O)C=C2C)cc(OC)c1OC	u	-12%	-5%	-24%	-2%	3%
SMILES	Tau ThT inhib	RGS12 GoLoco inh	Tau fluor counter	TexasRed fluor	Tau fibril FP	TRb SRC2 PPI
CCOc1ccc2[nH]c3c(N4CCc5ccccc5C4)ncnc3c2c1	u	3%	14µM*[quencher]	-5%	u	0%
O=C(NCC(c1cccnc1)N1CCc2ccccc2C1)C(=O)Nc1ccccc1 (stereo unspecified)	1.6µM*	x	-26%	-22%	10%	-2%
CCNc1ncc2nc(-c3cccs3)c(=O)n(Cc3ccc(F)cc3)c2n1	x	3%	x	x	x	x
CC(C)c1ccc(Nc2c([N+](=O)[O-])c(=O)n(C)c3ccccc23)cc1	-7%	-6%	-13%	2%	-10%	-1%
COc1ccc2ccc3c(c2c1)N=C[C@]1(O3)N(C)c2ccccc2C1(C)C	20µM*	-24%	u	u	u	u
CC(C)(c1cc(Br)c(OCC(Br)CBr)c(Br)c1)c1cc(Br)c(OCC(Br)CBr)c(Br)c1 (stereo unspecified)	x	7%	x	-2%	x	0%
Cc1cccc2c1Oc1ccccc1[C@@H]2NC(=O)c1ccc([N+](=O)[O-])cc1	x	8%[14.2 µM]	x	x	x	x
O=Cc1[nH]c2ccccc2c1N(C(=O)CCl)c1ccccc1	32µM*	8%	-27%	0%	u	1%
